Where “and” joins values, the source holds several entries; their conditions need not be identical. Equal entries are not always repeated. Inconclusive results are not listed. A structure can be active in one record and inactive in another. Calls of active or inactive are those of the source. Rule for the calls, unless noted: active = hit-call score of the fitted dose curve at least 0.9, where 1 is the maximum; inactive = score below 0.9.
Columns and labels:
[1] = target: Nuclear respiratory factor 1 (Homo sapiens) (UniProt Q16656); test: ATG_NRF1_CIS: Attagene CIS-FACTORIAL HepG2 Assay for human Nuclear Respiratory Factor 1 (NRF1) Orphan Gene (AID 2282987); details: HepG2 NRF1 cis-element reporter, Attagene multiplex; actives raise or lower the signal
Procedure, shortened: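 Endogenous factor activity was captured via cis-element-driven reporter transcripts in HepG2 cells. Following 24 h chemical treatment, transcripts were quantified by RT-PCR and capillary electrophoresis.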

[2] = ATG_NFI_CIS: Attagene CIS-FACTORIAL HepG2 Assay for human Nuclear Factor I (NFI) (AID 2282989); details: HepG2 cis-regulatory reporter, NFI response element transcription; actives raise or lower the signal
Procedure, shortened: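 Cells: human liver HepG2, transiently transfected with promoter-regulated reporter transcription units. Exposure 24 h. Detection: fluorescent RT-PCR products separated by capillary electrophoresis, normalised to DMSO negative control.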

[3] = target: Myc proto-oncogene protein (Homo sapiens) (UniProt P01106); test: ATG_Myc_CIS: Attagene CIS-FACTORIAL HepG2 Assay for human Myelocytomatosis (Myc) Proto-Oncogene Transcription Factor (AID 2282990); details: HepG2, Attagene cis-reporter transcription factor activity; actives raise or lower the signal
Procedure, shortened: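 After 24 h chemical treatment of HepG2 cells carrying multiplexed cis-regulated reporter constructs, reporter transcripts quantified by RT-PCR and capillary electrophoresis of fluorescent fragments. Gain or loss fitted against DMSO baseline.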

[4] = ATG_NF_kB_CIS: Attagene CIS-FACTORIAL HepG2 Assay for human Nuclear Factor Kappa B (NF-kB) (AID 2282991); details: HepG2 Attagene cis-factorial NF-kB reporter mRNA; actives raise or lower the signal
Procedure, shortened: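 After 24 h compound incubation, transfected HepG2 cells yield total RNA; reporter cDNA is PCR-amplified, end-labelled with 6-FAM, HpaI-digested and analysed on a genetic analyser. Endogenous factor activity, DMSO-referenced bidirectional fit.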

[5] = ATG_NRF2_ARE_CIS: Attagene CIS-FACTORIAL HepG2 Assay for human Nuclear Factor Erythroid 2 Related Factor 2 (NFR2) response to Antioxidant Response Elements (ARE) (AID 2282992); details: HepG2 Attagene ARE/NRF2 reporter, transcription factor activity; actives raise or lower the signal;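 for AC50: reporter mRNA level measured by RT-PCR and capillary electrophoresis fluorescence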
Procedure, shortened: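 Readout: reporter mRNA quantified by RT-PCR plus FAM-labelled primer extension, HpaI digestion and capillary electrophoresis, 24 h after dosing transfected HepG2 cells. Gain or loss of signal is fitted bidirectionally against DMSO baseline.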

[6] = ATG_Oct_MLP_CIS: Attagene CIS-FACTORIAL HepG2 Assay for human Octamer-Binding Transcription Factor (Oct) (AID 2282993); details: HepG2 Attagene cis-factorial Oct reporter, mRNA; actives raise or lower the signal
Procedure, shortened: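 HepG2, transient MRTU transfection, cis promoter elements; 24 h dosing; RT-PCR/CE fluorescence read-out of reporter mRNA; fit both directions vs DMSO.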

[7] = target: Cellular tumor antigen p53 (Homo sapiens) (UniProt P04637); test: ATG_p53_CIS: Attagene CIS-FACTORIAL HepG2 Assay for human p53 Transcription Factor (AID 2282994); details: HepG2 p53 cis-element reporter, Attagene mRNA; actives raise or lower the signal
Procedure, shortened: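 Read-out: reporter mRNA by RT-PCR plus capillary electrophoresis with fluorescence detection. Human HepG2 liver cells carried transfected multi-reporter cis-element constructs, dosed 24 h. Gain or loss of signal fitted bidirectionally against DMSO control.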

[8] = BSK_3C_TissueFactor: BioMAP Diversity Plus: 3C Assay for Tissue Factor Biomarker Activity (AID 2282997); details: BioMAP 3C HUVEC, tissue factor biomarker readout; actives raise or lower the signal
Procedure, shortened: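 After a 24 h chemical exposure of primary human umbilical vein endothelial cells, Tissue Factor levels were quantified by ELISA.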

[9] = BSK_3C_uPAR: BioMAP Diversity Plus: 3C Assay for Urokinase-type plasminogen activator receptor (uPAR) Biomarker Activity (AID 2282998); details: BioMAP 3C HUVEC, uPAR biomarker ELISA; actives raise or lower the signal
Procedure, shortened: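 A multiplexed primary-cell system built on human umbilical vein endothelium was used, with chemical present for 24 h before reading. Cell-surface uPAR was detected by ELISA; signal change in either direction counted against DMSO.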

[10] = BSK_3C_VCAM1: BioMAP Diversity Plus: 3C Assay for Vascular cell adhesion molecule 1 (VCAM1) Biomarker Activity (AID 2282999); details: BioMAP 3C HUVEC, VCAM1 ELISA, cytokine-stimulated; actives raise or lower the signal
Procedure, shortened: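 Activity fitted in both directions relative to DMSO, with ELISA measurement of the surface marker on primary HUVEC (3C) at 24 h post-treatment; parallel SRB staining (0.1% SRB, TCA-fixed, 560 nm) flagged overt cytotoxicity.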

[11] = BSK_4H_Eotaxin3: BioMAP Diversity Plus: 4H Assay for Eotaxin 3 Biomarker Activity (AID 2283000); details: primary human endothelial cells (HUVEC); actives raise or lower the signal
Procedure, shortened: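 Chemicals were added to human umbilical vein endothelium cultures, and Eotaxin-3 was quantified by ELISA at 24 h. Values were derived by bidirectional fitting with DMSO serving as negative control and activity baseline.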

[12] = target: human Peroxisome Proliferator-activated Receptor alpha (PPARa), PPARA (gene 5465) (UniProt Q07869); test: ATG_PPARa_TRANS: Attagene TRANS-FACTORIAL HepG2 Assay for human Peroxisome Proliferator-activated Receptor alpha (PPARa) (AID 2283001; active = hit-call score of the fitted dose curve at least 0.9, where 1 is the maximum)
Procedure, shortened: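 Reporter transcripts quantified by RT-PCR plus capillary electrophoresis after 24 h treatment, fitted upward relative to DMSO. Cells: human HepG2 transiently carrying multiple GAL4-UAS reporter units driven by NR-Gal4 chimeras.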

[13] = target: human Peroxisome Proliferator-activated Receptor delta (PPARd), PPARD (gene 5467) (UniProt Q03181); test: ATG_PPARd_TRANS: Attagene TRANS-FACTORIAL HepG2 Assay for human Peroxisome Proliferator-activated Receptor delta (PPARd) (AID 2283002; active = hit-call score of the fitted dose curve at least 0.9, where 1 is the maximum)
Procedure, shortened: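 Read-out is induced reporter mRNA, quantified by RT-PCR with fluorescent labelling and capillary electrophoresis after 24 h dosing. Cells are HepG2 transiently carrying multiple GAL4-UAS reporter units driven by exogenous NR-GAL4 chimeras; DMSO serves as baseline.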

[14] = read-out: Intercellular Adhesion Molecule 1 (ICAM1), ICAM1 (gene 3383); test: BSK_3C_ICAM1: BioMAP Diversity Plus: 3C Assay for Intercellular Adhesion Molecule 1 (ICAM1) Biomarker Activity (AID 2283003); details: primary human endothelial cells (HUVEC); actives raise or lower the signal
Procedure, shortened: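 Chemicals are dosed onto primary human umbilical vein endothelium (3C system). After 24 h, ICAM-1 is measured by ELISA, and responses are fitted bidirectionally relative to DMSO.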

[15] = target: human Retinoic Acid Receptor beta (RARb), RARB (gene 5915) (UniProt P10826); test: ATG_RARb_TRANS: Attagene TRANS-FACTORIAL HepG2 Assay for human Retinoic Acid Receptor beta (AID 2283004; active = hit-call score of the fitted dose curve at least 0.9, where 1 is the maximum)
Procedure, shortened: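 Transient transfection of HepG2 with multiple reporter units → chemical dosing, 24 h → total RNA isolation → RT with oligo(dT) → reporter-specific PCR, 6-FAM primer extension, HpaI digest → capillary electrophoresis. Positive direction vs DMSO control.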

[16] = target: Retinoic acid receptor alpha (Homo sapiens) (UniProt P10276); test: ATG_RARa_TRANS: Attagene TRANS-FACTORIAL HepG2 Assay for human Retinoic Acid Receptor alpha (RARa) (AID 2283005; active = hit-call score of the fitted dose curve at least 0.9, where 1 is the maximum)
Procedure, shortened: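 Reporter transcripts, measured by RT-PCR with fluorescent labeling and capillary electrophoresis after 24 h dosing, reflect activity of an exogenous human RARa–GAL4 fusion in transiently transfected HepG2. Fitted for increase relative to DMSO.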

[17] = target: Peroxisome proliferator-activated receptor gamma (Homo sapiens) (UniProt P37231); test: ATG_PPARg_TRANS: Attagene TRANS-FACTORIAL HepG2 Assay for human Peroxisome Proliferator-activated Receptor-gamma (PPARg) (AID 2283007; active = hit-call score of the fitted dose curve at least 0.9, where 1 is the maximum)
Procedure, shortened: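 Liver-derived HepG2 cells expressing an exogenous NR-Gal4 chimera alongside GAL4-UAS reporter genes; 24 h exposure. Fluorescence of reporter RT-PCR products, separated by capillary electrophoresis, gives mRNA induction relative to DMSO.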

[18] = target: Nuclear receptor subfamily 1 group I member 2 (Homo sapiens) (UniProt O75469); test: ATG_PXR_TRANS: Attagene TRANS-FACTORIAL HepG2 Assay for human Pregnane X Receptor (PXR) (AID 2283008; active = hit-call score of the fitted dose curve at least 0.9, where 1 is the maximum)
Procedure, shortened: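 Trans-factorial format: exogenous NR-Gal4 fusion activity, not endogenous factor, in transfected human HepG2 liver cells. After 24 h dosing, RNA isolated, reverse-transcribed, amplified and resolved by capillary electrophoresis; induction scored versus DMSO.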

[19] = target: human Retinoic Acid Receptor gamma (RARg), RARG (gene 5916) (UniProt P13631); test: ATG_RARg_TRANS: Attagene TRANS-FACTORIAL HepG2 Assay for human Retinoic Acid Receptor gamma (RARg) (AID 2283009; active = hit-call score of the fitted dose curve at least 0.9, where 1 is the maximum)
Procedure, shortened: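 TRANS format measured activity of exogenous NR-GAL4 fusion (RARg) in transfected HepG2 liver cells after 24 h dosing. Induced reporter RNA was detected by RT-PCR/capillary electrophoresis fluorescence, analysed in the positive direction against DMSO.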

[20] = BSK_3C_Proliferation: Cell Proliferation Assessment in the BioMAP Diversity Plus: 3C Assay (AID 2283006); details: primary human endothelial cells (HUVEC);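 note: potency may reflect either rise or fall in cell number versus DMSO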
Procedure, shortened: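 Cells (human umbilical vein endothelial, sub-confluent) receive test chemical; after 48 h they are fixed in 10% trichloroacetic acid, stained with 0.1% SRB and read at 560 nm. Activity is referenced to DMSO, fitting increases and decreases.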

Measured: AC50

Sequence of Myc proto-oncogene protein (Homo sapiens) (P01106 whole entry, looked up, the tested form may be a part): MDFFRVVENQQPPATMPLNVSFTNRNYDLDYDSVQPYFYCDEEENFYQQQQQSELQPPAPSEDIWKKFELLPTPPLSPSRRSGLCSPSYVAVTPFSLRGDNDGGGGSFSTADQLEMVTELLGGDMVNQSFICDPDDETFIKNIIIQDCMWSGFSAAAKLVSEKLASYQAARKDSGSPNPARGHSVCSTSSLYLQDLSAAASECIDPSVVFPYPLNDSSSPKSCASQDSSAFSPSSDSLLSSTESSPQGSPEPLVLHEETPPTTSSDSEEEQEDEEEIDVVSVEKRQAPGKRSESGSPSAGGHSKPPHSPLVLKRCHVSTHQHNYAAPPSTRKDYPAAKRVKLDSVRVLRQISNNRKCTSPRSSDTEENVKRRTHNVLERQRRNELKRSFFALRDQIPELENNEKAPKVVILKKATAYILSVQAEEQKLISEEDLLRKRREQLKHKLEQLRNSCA
Sequence of human Peroxisome Proliferator-activated Receptor delta (PPARd), PPARD (gene 5467) (Q03181 whole entry, looked up, the tested form may be a part): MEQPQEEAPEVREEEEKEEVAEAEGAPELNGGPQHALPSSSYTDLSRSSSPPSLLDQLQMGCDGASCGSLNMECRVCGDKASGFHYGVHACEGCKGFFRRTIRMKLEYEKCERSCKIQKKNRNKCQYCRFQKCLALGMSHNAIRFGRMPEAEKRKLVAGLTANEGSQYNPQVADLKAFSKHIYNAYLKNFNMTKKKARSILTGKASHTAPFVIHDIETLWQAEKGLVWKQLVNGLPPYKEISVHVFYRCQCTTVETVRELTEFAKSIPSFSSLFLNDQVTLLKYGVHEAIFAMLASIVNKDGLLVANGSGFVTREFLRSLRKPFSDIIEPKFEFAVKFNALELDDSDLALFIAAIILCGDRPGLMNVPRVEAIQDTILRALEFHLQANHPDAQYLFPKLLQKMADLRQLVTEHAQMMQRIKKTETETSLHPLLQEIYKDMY
Sequence of Cellular tumor antigen p53 (Homo sapiens) (P04637 whole entry, looked up): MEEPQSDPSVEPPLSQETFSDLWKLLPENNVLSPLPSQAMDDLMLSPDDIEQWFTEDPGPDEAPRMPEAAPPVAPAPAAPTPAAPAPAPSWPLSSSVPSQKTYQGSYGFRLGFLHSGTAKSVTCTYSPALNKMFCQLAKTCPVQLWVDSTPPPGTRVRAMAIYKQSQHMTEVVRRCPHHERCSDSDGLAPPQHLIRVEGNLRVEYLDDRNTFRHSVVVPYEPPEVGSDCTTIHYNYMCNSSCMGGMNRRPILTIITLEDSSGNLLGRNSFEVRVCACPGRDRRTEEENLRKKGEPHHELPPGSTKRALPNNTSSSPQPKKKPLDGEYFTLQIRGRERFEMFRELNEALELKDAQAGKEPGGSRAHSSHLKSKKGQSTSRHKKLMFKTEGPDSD
Sequence of human Peroxisome Proliferator-activated Receptor alpha (PPARa), PPARA (gene 5465) (Q07869 whole entry, looked up, the tested form may be a part): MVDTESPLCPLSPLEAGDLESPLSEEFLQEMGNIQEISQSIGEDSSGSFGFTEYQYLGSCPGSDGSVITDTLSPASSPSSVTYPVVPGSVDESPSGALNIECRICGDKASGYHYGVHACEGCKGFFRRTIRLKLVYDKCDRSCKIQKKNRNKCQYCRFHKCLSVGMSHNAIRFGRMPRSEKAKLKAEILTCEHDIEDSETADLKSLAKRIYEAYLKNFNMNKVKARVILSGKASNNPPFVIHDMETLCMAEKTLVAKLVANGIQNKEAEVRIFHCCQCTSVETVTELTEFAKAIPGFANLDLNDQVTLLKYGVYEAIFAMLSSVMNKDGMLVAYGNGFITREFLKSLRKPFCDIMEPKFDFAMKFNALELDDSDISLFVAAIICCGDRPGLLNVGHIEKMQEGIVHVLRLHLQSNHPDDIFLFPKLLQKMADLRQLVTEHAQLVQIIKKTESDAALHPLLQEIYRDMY
Sequence of human Retinoic Acid Receptor beta (RARb), RARB (gene 5915) (P10826 whole entry, looked up): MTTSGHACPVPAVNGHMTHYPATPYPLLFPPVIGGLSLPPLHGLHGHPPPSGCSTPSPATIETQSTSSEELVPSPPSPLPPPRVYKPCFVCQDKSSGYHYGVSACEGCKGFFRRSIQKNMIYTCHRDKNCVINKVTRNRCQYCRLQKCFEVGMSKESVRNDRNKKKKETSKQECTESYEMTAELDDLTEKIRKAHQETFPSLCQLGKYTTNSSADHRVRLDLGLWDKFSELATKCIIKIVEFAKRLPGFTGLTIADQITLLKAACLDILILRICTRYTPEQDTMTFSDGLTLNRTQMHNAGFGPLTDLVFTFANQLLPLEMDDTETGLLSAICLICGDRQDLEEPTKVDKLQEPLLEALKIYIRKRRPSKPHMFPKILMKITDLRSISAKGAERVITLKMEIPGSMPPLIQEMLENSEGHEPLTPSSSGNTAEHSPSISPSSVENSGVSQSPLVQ
Sequence of Nuclear receptor subfamily 1 group I member 2 (Homo sapiens) (O75469 whole entry, looked up, the tested form may be a part): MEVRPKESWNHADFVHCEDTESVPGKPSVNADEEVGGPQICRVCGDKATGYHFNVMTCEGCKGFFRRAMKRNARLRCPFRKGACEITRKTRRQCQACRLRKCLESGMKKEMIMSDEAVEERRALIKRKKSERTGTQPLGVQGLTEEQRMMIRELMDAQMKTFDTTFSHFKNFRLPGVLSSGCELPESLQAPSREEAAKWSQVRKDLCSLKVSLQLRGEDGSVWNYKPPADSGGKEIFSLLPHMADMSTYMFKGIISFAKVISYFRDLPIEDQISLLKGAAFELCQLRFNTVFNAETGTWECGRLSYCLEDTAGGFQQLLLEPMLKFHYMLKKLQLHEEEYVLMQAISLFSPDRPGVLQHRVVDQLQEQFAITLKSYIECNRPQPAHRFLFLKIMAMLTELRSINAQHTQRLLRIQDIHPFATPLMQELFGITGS
Sequence of human Retinoic Acid Receptor gamma (RARg), RARG (gene 5916) (P13631 whole entry, looked up, the tested form may be a part): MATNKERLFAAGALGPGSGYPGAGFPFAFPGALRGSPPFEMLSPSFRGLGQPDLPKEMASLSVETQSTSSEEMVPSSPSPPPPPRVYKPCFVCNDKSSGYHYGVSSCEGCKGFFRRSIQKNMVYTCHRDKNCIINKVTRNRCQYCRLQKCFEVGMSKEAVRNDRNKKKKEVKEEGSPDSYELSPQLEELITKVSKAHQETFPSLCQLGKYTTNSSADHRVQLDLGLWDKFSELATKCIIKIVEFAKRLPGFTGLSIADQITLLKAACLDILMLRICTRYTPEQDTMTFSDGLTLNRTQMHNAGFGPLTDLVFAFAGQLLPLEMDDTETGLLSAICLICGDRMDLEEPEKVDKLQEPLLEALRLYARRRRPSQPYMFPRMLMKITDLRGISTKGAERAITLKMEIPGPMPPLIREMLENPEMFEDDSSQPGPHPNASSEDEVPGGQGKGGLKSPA
Sequence of Peroxisome proliferator-activated receptor gamma (Homo sapiens) (P37231 whole entry, looked up, the tested form may be a part): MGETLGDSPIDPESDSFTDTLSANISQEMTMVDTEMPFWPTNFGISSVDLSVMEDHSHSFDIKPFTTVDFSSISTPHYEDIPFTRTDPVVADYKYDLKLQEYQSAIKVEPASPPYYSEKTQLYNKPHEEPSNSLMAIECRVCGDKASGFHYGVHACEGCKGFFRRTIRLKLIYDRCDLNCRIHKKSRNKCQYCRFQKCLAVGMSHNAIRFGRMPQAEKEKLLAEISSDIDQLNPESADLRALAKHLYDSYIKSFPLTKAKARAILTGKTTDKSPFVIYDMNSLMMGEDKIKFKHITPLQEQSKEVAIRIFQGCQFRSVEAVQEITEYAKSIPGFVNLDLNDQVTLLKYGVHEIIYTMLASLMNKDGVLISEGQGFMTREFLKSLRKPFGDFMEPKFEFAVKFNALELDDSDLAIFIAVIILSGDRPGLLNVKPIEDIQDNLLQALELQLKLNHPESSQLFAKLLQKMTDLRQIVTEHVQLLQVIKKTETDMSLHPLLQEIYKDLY
Sequence of Nuclear respiratory factor 1 (Homo sapiens) (Q16656 whole entry, looked up): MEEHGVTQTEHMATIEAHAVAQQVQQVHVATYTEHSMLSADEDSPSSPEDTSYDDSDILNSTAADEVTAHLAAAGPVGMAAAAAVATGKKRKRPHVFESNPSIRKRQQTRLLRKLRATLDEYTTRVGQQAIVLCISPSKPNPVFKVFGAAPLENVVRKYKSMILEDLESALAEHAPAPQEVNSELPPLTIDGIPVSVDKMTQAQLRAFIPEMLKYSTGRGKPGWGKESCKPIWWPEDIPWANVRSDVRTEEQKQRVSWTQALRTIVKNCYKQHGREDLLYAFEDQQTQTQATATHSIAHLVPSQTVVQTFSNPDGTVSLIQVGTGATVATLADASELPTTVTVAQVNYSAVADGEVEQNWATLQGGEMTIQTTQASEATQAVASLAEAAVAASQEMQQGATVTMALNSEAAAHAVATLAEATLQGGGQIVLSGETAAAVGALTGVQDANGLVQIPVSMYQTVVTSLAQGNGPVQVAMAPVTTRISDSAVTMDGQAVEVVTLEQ
Sequence of Retinoic acid receptor alpha (Homo sapiens) (P10276 whole entry, looked up, the tested form may be a part): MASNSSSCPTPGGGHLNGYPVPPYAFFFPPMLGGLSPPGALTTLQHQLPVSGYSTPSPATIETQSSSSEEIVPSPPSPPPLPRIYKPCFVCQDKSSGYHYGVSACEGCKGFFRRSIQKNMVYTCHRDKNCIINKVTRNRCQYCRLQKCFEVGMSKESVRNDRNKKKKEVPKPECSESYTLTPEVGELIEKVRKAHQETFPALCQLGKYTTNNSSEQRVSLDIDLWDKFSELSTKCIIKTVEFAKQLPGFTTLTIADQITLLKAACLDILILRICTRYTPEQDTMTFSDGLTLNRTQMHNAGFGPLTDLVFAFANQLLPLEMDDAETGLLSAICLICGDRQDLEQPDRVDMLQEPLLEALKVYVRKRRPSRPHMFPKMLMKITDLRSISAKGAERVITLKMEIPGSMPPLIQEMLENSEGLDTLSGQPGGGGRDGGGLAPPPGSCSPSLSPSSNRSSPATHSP

N#CSCSC#N
active: [8] 5.49 µM | [9] 5.93 µM | [10] 8.79 µM | [11] 6.94 µM | [14] 8.09 µM
not listed: [20]
inactive: all other assays above

O=[N+]([O-])c1cc(C(F)(F)F)c(Cl)c([N+](=O)[O-])c1Nc1ncc(C(F)(F)F)cc1Cl
active: [1] 21.5 µM | [4] 11.9 µM | [5] 2.7 µM | [8] 1.16 µM and 2.68 µM | [9] 1.05 µM and 3.18 µM | [10] 1.46 µM and 2.82 µM | [11] 1.39 µM and 3.07 µM | [14] 3.09 µM and 3.8 µM | [20] 589 nM and 1.47 µM | [17] 0.651 µM | [18] 2.86 µM
inactive: [1] | [2] | [3] | [4] | [5] | [6] | [12] | [13] | [15] | [16] | [17] | [18] | [19]

CC(COc1ccc(Oc2ccccc2)cc1)Oc1ccccn1 (centres undefined)
active: [4] 13.8 µM | [5] 7.23 µM | [6] 13 µM | [9] 23.6 µM | [17] 14.5 µM
not listed: [12] | [15] | [16] | [19] | [20]
inactive: all other assays above

CC1=NNC(=O)N(/N=C/c2cccnc2)C1
not listed: [13] | [14] | [15] | [20]
inactive: all other assays above

CON=C(C(=O)OC)c1ccccc1CON=C(C)c1cccc(C(F)(F)F)c1
active: [4] 73.1 µM | [5] 15.7 µM | [6] 13.5 µM | [11] 2.78 µM | [20] 1.58 µM | [17] 50 µM
inactive: all other assays above

CCOP(=S)(OCC)OC(Cl)C(Cl)(Cl)Cl (centres undefined)
active: [4] 26.4 µM | [5] 50 µM | [6] 29.2 µM | [10] 14.6 µM
not listed: [12] | [14] | [20]
inactive: all other assays above

CC(C1CC1)C(O)(Cn1cncn1)c1ccc(Cl)cc1 (centres undefined)
not listed: [14] | [20]
inactive: all other assays above

Source: PubChem BioAssay (EPA / NIEHS)
